Records with an inconclusive call do not appear. Unless noted, calls follow the shape of the dose curve; as a rule, active = well fitted curve in either direction with a large enough effect (not every such curve was filed as active); inconclusive = small, poorly fitted or top-dose-only effect, or another doubt; inactive = flat fitted curve, though single readings scatter.
How the values were obtained:
[1] = AP1 Signaling Pathway (AID 357); details: ME-180 AP-1-bla reporter, EGF-induced, beta-lactamase ratio, 5 h; at 17.2 µM (top of the series) unless noted;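 also: ME-180 reporter cells stimulated with EGF at its EC50 level; % is scaled to controls: 0 for no effect and ±100 for the full control effect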
Method in brief: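 Read-out was the 460nm/530nm emission ratio (excitation 405nm) after CCF4 loading for 2.5 hours at room temperature. Cells carried an AP-1-driven beta-lactamase reporter, were stimulated with EC50 EGF plus compound for 5 hours, and AC50 values came from titrations.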

[2] = Stat Signaling Pathway (AID 446); details: ME-180 (cervical carcinoma) SIE beta-lactamase reporter, IL-6 stimulated, 5 h; at 17.2 µM (top of the series) unless noted;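 also: ME-180 cervical cancer cells given 40 pM IL-6 alongside compound; SIE-controlled beta-lactamase reporter measured as 460/530 nm FRET emission ratio; % is scaled to controls: 0 for no effect and ±100 for the full control effect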
Method in brief: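 Emission at 460 and 530 nm (excitation 405 nm) reports SIE-controlled beta-lactamase in ME-180 cells. Cells received compound with 40 pM IL-6 for 5 hrs at 37 C; data scaled between 300 pM IL-6 and 125 nM JAK-inhibitor controls.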

[3] = target: Glucocorticoid receptor (Homo sapiens) (UniProt P04150); assay: GR-GFP Redistribution (AID 450;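 active = compounds whose dose series gives a full or clear partial fitted curve of increased nuclear translocation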; also: potency is read from the fitted curve at half-maximal effect)
Chain of Glucocorticoid receptor (Homo sapiens) (P04150 whole entry, looked up): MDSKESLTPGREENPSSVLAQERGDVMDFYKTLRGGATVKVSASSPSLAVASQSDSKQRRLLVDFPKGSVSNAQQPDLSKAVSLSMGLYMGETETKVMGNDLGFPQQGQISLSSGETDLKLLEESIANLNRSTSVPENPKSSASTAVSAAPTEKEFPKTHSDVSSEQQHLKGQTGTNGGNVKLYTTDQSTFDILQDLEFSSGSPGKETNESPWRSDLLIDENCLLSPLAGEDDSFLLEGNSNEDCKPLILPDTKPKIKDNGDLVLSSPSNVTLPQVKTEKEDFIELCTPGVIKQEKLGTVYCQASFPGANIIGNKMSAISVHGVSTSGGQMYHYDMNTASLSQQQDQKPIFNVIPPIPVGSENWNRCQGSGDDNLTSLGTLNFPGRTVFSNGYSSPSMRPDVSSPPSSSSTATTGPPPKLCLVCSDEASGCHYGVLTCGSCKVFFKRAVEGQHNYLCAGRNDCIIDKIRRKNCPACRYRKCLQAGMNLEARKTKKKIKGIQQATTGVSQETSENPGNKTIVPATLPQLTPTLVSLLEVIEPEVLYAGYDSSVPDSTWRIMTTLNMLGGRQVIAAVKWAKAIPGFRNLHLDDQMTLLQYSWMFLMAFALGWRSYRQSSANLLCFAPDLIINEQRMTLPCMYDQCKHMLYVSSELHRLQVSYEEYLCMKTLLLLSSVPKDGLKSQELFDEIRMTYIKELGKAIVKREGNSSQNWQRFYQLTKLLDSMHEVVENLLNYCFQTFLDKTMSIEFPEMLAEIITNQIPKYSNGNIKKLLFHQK

CN1CCN(C(=O)CSc2nc(-c3cccs3)ccc2C#N)CC1
inactive: activity change, negative = inhibition [1] -11% | activity, negative = inhibition [2] -1.05% | Potency [3] > 20.6 µM

CCOC(=O)CSc1nnc2n(C3CCCCC3)c(=O)c3c4c(sc3n12)CCCC4
inactive: activity change, negative = inhibition [1] -9.49% | activity, negative = inhibition [2] -21.4% | Potency [3] > 20.6 µM

Cc1cccc(OCC(=O)N2CCC(N3CCCCCC3)CC2)c1
inactive: activity change, negative = inhibition [1] 4.73% | activity, negative = inhibition [2] 5.82% | Potency [3] > 20.6 µM

COC(=O)CSC1=C(C#N)C(=O)NC2(CCCCC2)S1
inactive: activity change, negative = inhibition [1] 1.61% | activity, negative = inhibition [2] 3.53% | Potency [3] > 20.6 µM

O=C(O)CC(NCc1ccco1)C(=O)OCC1CCCO1 (centres undefined)
inactive: activity change, negative = inhibition [1] 11.5% | activity, negative = inhibition [2] -1.58% | Potency [3] > 20.6 µM

CC(C)CC(=O)Nc1ncnc2c1C(=O)CC(C)(C)C2
inactive: activity change, negative = inhibition [1] 1.69% | activity, negative = inhibition [2] 14.7% | Potency [3] > 20.6 µM

C=C1c2cc(OC)ccc2NC(=O)N1CC
inactive: activity change, negative = inhibition [1] 13.3% | activity, negative = inhibition [2] 1.02% | Potency [3] > 20.6 µM

Cc1nnc(NCc2n[nH]c(=O)c3ccccc23)c2ccccc12
inactive: activity change, negative = inhibition [1] 29.7% | activity, negative = inhibition [2] 25.1% | Potency [3] > 20.6 µM

Cc1c(C)c2cc(Cl)c(O)c(CN3CCCCC3)c2oc1=O
inactive: activity change, negative = inhibition [1] 17.2% | activity, negative = inhibition [2] 2.68% | Potency [3] > 20.6 µM

COc1ccccc1NC(=O)C1=C(C)NC(SCC(=O)c2ccc(C)cc2)=C(C#N)C1c1ccco1 (centres undefined)
inactive: activity change, negative = inhibition [1] -8.91% | activity, negative = inhibition [2] -6.63% | Potency [3] > 20.6 µM

C=CCn1c(SCC#N)nc2c(c1=O)C(C)(C)Cc1ccccc1-2
inactive: activity change, negative = inhibition [1] -2.85% | activity, negative = inhibition [2] -1.93% | Potency [3] > 20.6 µM

CN(Cc1c(O)ccc2c1oc(=O)c1ccccc12)C1CCCCC1
inactive: activity change, negative = inhibition [1] 2.27% | activity, negative = inhibition [2] 4.77% | Potency [3] > 20.6 µM

Cc1cc(Cn2ccnc2)c(C)cc1Cn1ccnc1
inactive: activity change, negative = inhibition [1] 0.168% | activity, negative = inhibition [2] 2% | Potency [3] > 20.6 µM

CCOC(=O)c1[nH]c2ccc(OC)cc2c1NC(=O)CCN1CCN(Cc2ccccc2)CC1
inactive: activity change, negative = inhibition [1] -6.55% | activity, negative = inhibition [2] 4.87% | Potency [3] > 20.6 µM

CCC1CCCCN1c1nc(-c2cccc(OC)c2O)nc2ccccc12 (centres undefined)
inactive: activity change, negative = inhibition [1] -8.8% | activity, negative = inhibition [2] -4.92% | Potency [3] > 20.6 µM

COc1ccc(CCn2c(=N)c(C(=O)NCc3ccco3)cc3c(=O)n4ccccc4nc32)cc1
inactive: activity change, negative = inhibition [1] -1.64% | activity, negative = inhibition [2] 2.96% | Potency [3] > 20.6 µM

N#CC1=C(N)N(c2ccccc2)C(c2ccccc2)C1(C#N)C#N (centres undefined)
inactive: activity change, negative = inhibition [1] -27.2% | activity, negative = inhibition [2] -18.6% | Potency [3] > 20.6 µM

C=CCOc1nc2c(c(=O)n(C)c(=O)n2C)n1Cc1c(Cl)cccc1Cl
inactive: activity change, negative = inhibition [1] 0.413% | activity, negative = inhibition [2] 3.61% | Potency [3] > 20.6 µM

CCOC(=O)c1[nH]c2cc(OC)c(OC)cc2c1NC(=O)C(C)N1CCN(Cc2ccccc2)CC1 (centres undefined)
inactive: activity change, negative = inhibition [1] -21.5% | activity, negative = inhibition [2] -4.92% | Potency [3] > 20.6 µM

CCCCNC(=O)N(C)c1nncnc1C(=O)NC
inactive: activity change, negative = inhibition [1] 16.6% | activity, negative = inhibition [2] 11.5% | Potency [3] > 20.6 µM

N#CCSc1nc2c(cc1C#N)CCCCCC2
inactive: activity change, negative = inhibition [1] -14.6% | activity, negative = inhibition [2] 5.36% | Potency [3] > 20.6 µM

CN1CCN(c2nc3c(c(=O)n(C)c(=O)n3C)n2Cc2cccc3ccccc23)CC1
inactive: activity change, negative = inhibition [1] -9.31% | activity, negative = inhibition [2] -2.69% | Potency [3] > 20.6 µM

CCCCn1c(O)c(C=NCCCN(C)C)c(=O)[nH]c1=O
inactive: activity change, negative = inhibition [1] -1.31% | activity, negative = inhibition [2] 3.99% | Potency [3] > 20.6 µM

CCCc1cc(NCCCCO)n2c(nc3ccccc32)c1C#N
inactive: activity change, negative = inhibition [1] -18.6% | activity, negative = inhibition [2] -4.18% | Potency [3] > 20.6 µM

O=C1OC(Nc2ccc(Br)cc2F)c2ccccc21 (centres undefined)
inactive: activity change, negative = inhibition [1] 0.165% | activity, negative = inhibition [2] 2.24% | Potency [3] > 20.6 µM

Oc1c(C=NCc2ccncc2)sc2ccccc12
inactive: activity change, negative = inhibition [1] -15.7% | activity, negative = inhibition [2] -1.25% | Potency [3] > 20.6 µM

CN1C2C=C3C(C#N)=C(N)C(C#N)(C#N)[C@@H](c4ccc(Cl)cc4)[C@@H]3C1CC2 (some centres undefined)
inactive: activity change, negative = inhibition [1] -8.82% | activity, negative = inhibition [2] 5.5% | Potency [3] > 20.6 µM

CN1C2C=C3C(C#N)=C(N)C(C#N)(C#N)[C@@H](c4ccsc4)[C@@H]3C1CC2 (some centres undefined)
inactive: activity change, negative = inhibition [1] 20.1% | activity, negative = inhibition [2] 3.71% | Potency [3] > 20.6 µM

COc1ccccc1-c1nn2c(-c3ccco3)nnc2s1
inactive: activity change, negative = inhibition [1] 0.523% | activity, negative = inhibition [2] -5.72% | Potency [3] > 20.6 µM

N#CC(C(=O)NC1CCCCC1)c1nc2ccccc2nc1N1CCN(c2ccccc2F)CC1 (centres undefined)
inactive: activity change, negative = inhibition [1] -12.2% | activity, negative = inhibition [2] -5.87% | Potency [3] > 20.6 µM

CCOc1ccc2c(C)nc(NC3=NC(C)(C)C=C(C)N3)nc2c1
inactive: activity change, negative = inhibition [1] 26.3% | activity, negative = inhibition [2] 25.6% | Potency [3] > 20.6 µM

C1CCCN(CCCCN2CCCCCC2)CC1
inactive: activity change, negative = inhibition [1] 3.84% | activity, negative = inhibition [2] 16% | Potency [3] > 20.6 µM

Cc1cccn2c(=O)c3cc(C(N)=S)c(=N)n(CCCOC(C)C)c3nc12
inactive: activity change, negative = inhibition [1] -0.111% | activity, negative = inhibition [2] 13.3% | Potency [3] > 20.6 µM

CCOC(=O)C1CCN(c2nc3ccccc3nc2C(C#N)C(=O)OCCOC)CC1 (centres undefined)
inactive: activity change, negative = inhibition [1] -17.6% | activity, negative = inhibition [2] -9.08% | Potency [3] > 20.6 µM

CC1(C)Cc2c(C#N)c(SCCOc3ccccc3)nc(N3CCOCC3)c2CO1
inactive: activity change, negative = inhibition [1] -5.93% | activity, negative = inhibition [2] -22.3% | Potency [3] > 20.6 µM

Nc1ccc2oc(-c3cc(Br)ccc3Cl)nc2c1
inactive: activity change, negative = inhibition [1] -29.4% | activity, negative = inhibition [2] 0.658% | Potency [3] > 20.6 µM

CCCc1nc(N2CCCC2)c(C#N)c2c1CCCC2
inactive: activity change, negative = inhibition [1] -2.98% | activity, negative = inhibition [2] 10.3% | Potency [3] > 20.6 µM

Cc1cc(C)n(CC2CC(=O)N(c3ccc(F)c(Cl)c3)C2=O)n1 (centres undefined)
inactive: activity change, negative = inhibition [1] -5.28% | activity, negative = inhibition [2] -2.55% | Potency [3] > 20.6 µM

CC(C)Cc1nc(N2CCOCC2)c(C#N)c2c1CCC2
inactive: activity change, negative = inhibition [1] -16.4% | activity, negative = inhibition [2] -0.768% | Potency [3] > 20.6 µM

CCCCCNc1nc(N2CCCC2)c2c(c1C#N)CCN(C)C2
inactive: activity change, negative = inhibition [1] 3.36% | activity, negative = inhibition [2] -7.71% | Potency [3] > 20.6 µM

CCCCOC(=O)C(C)c1c(C)[nH]c(=S)[nH]c1=O (centres undefined)
inactive: activity change, negative = inhibition [1] 7.17% | activity, negative = inhibition [2] -3.5% | Potency [3] > 20.6 µM

C[C@]12CC[C@@H]3c4ccc(O)cc4C(=O)C[C@H]3[C@@H]1CC[C@@H]2O
inactive: activity change, negative = inhibition [1] 0.317% | activity, negative = inhibition [2] -2.37% | Potency [3] > 20.6 µM

CCOC(=O)c1[nH]c2ccc(OC)cc2c1NC(=O)CCN1CCc2ccccc2C1
inactive: activity change, negative = inhibition [1] -5.08% | activity, negative = inhibition [2] -3.49% | Potency [3] > 20.6 µM

Clc1ccc2[nH]c3c(NCCN4CCOCC4)ncnc3c2c1
inactive: activity change, negative = inhibition [1] -14.6% | activity, negative = inhibition [2] -0.484% | Potency [3] > 20.6 µM

CCN(CC)CCCn1c(C)cc2c(c1=O)C(c1ccc(OC)c(OC)c1OC)C(C#N)=C(N)O2 (centres undefined)
inactive: activity change, negative = inhibition [1] 6.36% | activity, negative = inhibition [2] 10.3% | Potency [3] > 20.6 µM

COc1cccc(C2=CC(c3ccc(N(C)C)cc3)n3nnnc3N2)c1 (centres undefined)
inactive: activity change, negative = inhibition [1] -12.2% | activity, negative = inhibition [2] 14.4% | Potency [3] > 20.6 µM

C=CCN(CC=C)c1nc2ccccc2nc1C(C#N)C(=O)OC(C)C (centres undefined)
inactive: activity change, negative = inhibition [1] -13.3% | activity, negative = inhibition [2] -28.3% | Potency [3] > 20.6 µM

CC1CCc2cc(F)cc3c(O)c(C(=O)NCc4ccco4)c(=O)n1c23 (centres undefined)
inactive: activity change, negative = inhibition [1] -28.9% | activity, negative = inhibition [2] -2.44% | Potency [3] > 20.6 µM

CC1(C)Cc2c(sc3c2C2=NCCN2C=N3)CO1
inactive: activity change, negative = inhibition [1] 12.7% | activity, negative = inhibition [2] 1.72% | Potency [3] > 20.6 µM

CCCc1cc(C(=O)Cc2ccc(F)cc2)c(O)cc1O
inactive: activity change, negative = inhibition [1] -28% | activity, negative = inhibition [2] -25.5% | Potency [3] > 20.6 µM

CCCCCCn1cc(C(=O)O)c(=O)c2ccccc21
inactive: activity change, negative = inhibition [1] -9% | activity, negative = inhibition [2] 8.19% | Potency [3] > 20.6 µM

Cc1ccc(C2C(C(=O)c3cc4ccccc4o3)=C(O)C(=O)N2CCCN(C)C)cc1 (centres undefined)
inactive: activity change, negative = inhibition [1] 4.95% | activity, negative = inhibition [2] 1.75% | Potency [3] > 20.6 µM

CCCc1nc(N2CCOCC2)c(C#N)c2c1CCCC2
inactive: activity change, negative = inhibition [1] -22% | activity, negative = inhibition [2] -12.3% | Potency [3] > 20.6 µM

CCOC(=O)c1c(SC)nc(SC)c2c1CCC2
inactive: activity change, negative = inhibition [1] -12.6% | activity, negative = inhibition [2] -4.26% | Potency [3] > 20.6 µM

Cc1ccccc1C(=O)c1ccc2c(c1)n(C)c(=O)n2C
inactive: activity change, negative = inhibition [1] 4.88% | activity, negative = inhibition [2] -15.6% | Potency [3] > 20.6 µM

C=CCOC(=O)C(C#N)c1nc2ccccc2nc1N1CCC(C(=O)OCC)CC1 (centres undefined)
inactive: activity change, negative = inhibition [1] -17.2% | activity, negative = inhibition [2] -10.4% | Potency [3] > 20.6 µM

CC(C)CNC(=O)c1c(N)n(/N=C/c2ccccn2)c2nc3ccccc3nc12
inactive: activity change, negative = inhibition [1] 14.9% | activity, negative = inhibition [2] 9.58% | Potency [3] > 20.6 µM

Cc1ccc(S(=O)(=O)N2CCC(N3CCCCCC3)CC2)cc1
inactive: activity change, negative = inhibition [1] 15.1% | activity, negative = inhibition [2] 10.2% | Potency [3] > 20.6 µM

Source: PubChem BioAssay (NCATS)
